Assays:
Assay in all cases: DAPPL (digital affinity profiling via proximity ligation, sequencing); 10 mM Tris-HCl pH 7.5, 50 mM NaCl, 1 mM DTT, 4% glycerol, room temperature, 30 min; GST-TFs on glutathione beads, 16-mer random dsDNA library, 0.1% formaldehyde crosslink after washing; high values mean tight binding
Details in all cases: protein: recombinant; tags: N-terminal GST; dsDNA, one strand shown
ERF = target: T1, ERF (Homo sapiens, UniProt P50548 1-548)
T1 sequence: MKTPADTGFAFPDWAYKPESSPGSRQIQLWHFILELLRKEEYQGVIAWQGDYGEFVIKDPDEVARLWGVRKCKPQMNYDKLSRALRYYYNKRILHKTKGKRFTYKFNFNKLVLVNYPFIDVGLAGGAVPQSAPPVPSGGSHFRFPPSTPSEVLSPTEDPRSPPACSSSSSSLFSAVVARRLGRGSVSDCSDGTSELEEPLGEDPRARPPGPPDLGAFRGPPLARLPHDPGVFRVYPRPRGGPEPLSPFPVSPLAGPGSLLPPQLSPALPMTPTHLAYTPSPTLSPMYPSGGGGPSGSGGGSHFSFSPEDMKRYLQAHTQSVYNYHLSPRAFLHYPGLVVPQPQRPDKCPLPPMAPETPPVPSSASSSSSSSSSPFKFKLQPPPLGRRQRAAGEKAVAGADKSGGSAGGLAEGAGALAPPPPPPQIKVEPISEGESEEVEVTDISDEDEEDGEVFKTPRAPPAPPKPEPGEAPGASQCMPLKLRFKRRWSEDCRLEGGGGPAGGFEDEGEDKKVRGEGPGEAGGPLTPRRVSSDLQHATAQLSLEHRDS
Outline: (§1)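 Pools of DNA-barcoded human transcription factors, expressed in yeast as GST fusions on glutathione beads and combined with a tag-only sample, were incubated with 200 nmole of a 16-mer random double-stranded DNA library. Incubation took 30 min at room temperature in Tris/NaCl/DTT/glycerol buffer and was followed by washing, 0.1% formaldehyde crosslinking, proximity ligation (BsaI/T4 ligase, 1 h, 37 °C), PCR amplification and sequencing on an Illumina NextSeq500. Binding signal is the ratio of a hexamer's read frequency for a factor to its frequency for the tag-only sample.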

ETV3L = target: T2, ETV3L (Homo sapiens, UniProt Q6ZN32 1-361)
T2 sequence: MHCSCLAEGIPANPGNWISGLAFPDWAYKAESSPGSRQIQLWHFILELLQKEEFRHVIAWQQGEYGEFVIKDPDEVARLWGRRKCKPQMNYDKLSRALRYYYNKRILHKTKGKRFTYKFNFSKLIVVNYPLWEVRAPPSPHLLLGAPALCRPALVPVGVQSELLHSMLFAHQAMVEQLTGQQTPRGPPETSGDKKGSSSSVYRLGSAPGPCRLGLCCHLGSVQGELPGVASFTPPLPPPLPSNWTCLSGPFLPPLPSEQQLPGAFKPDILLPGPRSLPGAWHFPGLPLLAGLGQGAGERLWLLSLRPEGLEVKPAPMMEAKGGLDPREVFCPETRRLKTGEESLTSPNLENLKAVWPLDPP
Outline: as §1

ETS2 = target: T3, ETS2 (Homo sapiens, UniProt P15036 1-469)
T3 sequence: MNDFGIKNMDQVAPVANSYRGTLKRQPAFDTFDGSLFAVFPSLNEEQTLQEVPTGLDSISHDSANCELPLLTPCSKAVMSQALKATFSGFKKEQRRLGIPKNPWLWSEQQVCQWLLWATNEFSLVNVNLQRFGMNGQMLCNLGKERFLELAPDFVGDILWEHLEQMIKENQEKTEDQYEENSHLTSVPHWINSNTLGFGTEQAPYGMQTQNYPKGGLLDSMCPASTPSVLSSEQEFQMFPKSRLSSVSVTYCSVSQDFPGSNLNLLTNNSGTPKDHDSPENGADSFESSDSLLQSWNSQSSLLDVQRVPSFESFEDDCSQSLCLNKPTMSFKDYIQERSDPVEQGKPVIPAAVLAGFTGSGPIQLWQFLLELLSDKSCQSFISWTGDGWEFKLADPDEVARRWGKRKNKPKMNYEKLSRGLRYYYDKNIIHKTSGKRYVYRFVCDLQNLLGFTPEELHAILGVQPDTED
Outline: as §1

SPDEF = target: T4, SPDEF (Homo sapiens, UniProt O95238 1-335)
T4 sequence: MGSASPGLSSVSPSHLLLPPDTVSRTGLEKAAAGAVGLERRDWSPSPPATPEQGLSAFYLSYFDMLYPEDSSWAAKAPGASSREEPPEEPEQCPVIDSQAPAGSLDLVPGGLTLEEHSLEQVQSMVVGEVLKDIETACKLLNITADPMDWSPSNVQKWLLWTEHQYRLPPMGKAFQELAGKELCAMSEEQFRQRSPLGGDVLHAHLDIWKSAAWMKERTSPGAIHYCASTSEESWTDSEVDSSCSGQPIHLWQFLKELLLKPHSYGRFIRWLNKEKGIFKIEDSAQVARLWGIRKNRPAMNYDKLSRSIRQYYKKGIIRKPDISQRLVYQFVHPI
Outline: as §1

ETV7 = target: T5, ETV7 (Homo sapiens, UniProt Q9Y603 1-341)
T5 sequence: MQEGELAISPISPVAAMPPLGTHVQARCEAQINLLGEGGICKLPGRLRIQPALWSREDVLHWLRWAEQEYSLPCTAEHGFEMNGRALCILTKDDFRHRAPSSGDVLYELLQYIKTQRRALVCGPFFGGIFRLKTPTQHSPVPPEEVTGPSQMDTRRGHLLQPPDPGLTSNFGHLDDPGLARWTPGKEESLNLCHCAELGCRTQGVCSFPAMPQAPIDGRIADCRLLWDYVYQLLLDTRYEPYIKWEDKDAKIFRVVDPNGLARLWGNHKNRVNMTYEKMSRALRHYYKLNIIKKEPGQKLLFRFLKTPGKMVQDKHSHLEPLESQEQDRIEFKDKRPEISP
Outline: as §1

ELF5 = target: T6, ELF5 (Homo sapiens, UniProt Q9UKW6-2 1-255)
T6 sequence: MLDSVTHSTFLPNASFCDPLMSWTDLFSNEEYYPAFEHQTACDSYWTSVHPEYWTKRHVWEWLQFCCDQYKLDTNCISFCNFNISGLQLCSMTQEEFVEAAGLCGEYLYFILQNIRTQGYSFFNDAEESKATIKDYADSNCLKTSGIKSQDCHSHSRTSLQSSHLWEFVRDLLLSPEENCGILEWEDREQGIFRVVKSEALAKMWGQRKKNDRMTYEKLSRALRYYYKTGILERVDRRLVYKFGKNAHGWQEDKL
Outline: as §1

ETV3 = target: T7, ETV3 (Homo sapiens, UniProt P41162-2 1-143)
T7 sequence: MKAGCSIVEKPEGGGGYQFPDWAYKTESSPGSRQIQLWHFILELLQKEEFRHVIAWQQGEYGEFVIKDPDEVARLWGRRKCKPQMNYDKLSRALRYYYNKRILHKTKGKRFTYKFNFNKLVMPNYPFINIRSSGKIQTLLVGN
Outline: as §1

ETV6 = ETV6 (Homo sapiens, UniProt P41212 1-452)
ETV6, sequence (P41212 whole entry): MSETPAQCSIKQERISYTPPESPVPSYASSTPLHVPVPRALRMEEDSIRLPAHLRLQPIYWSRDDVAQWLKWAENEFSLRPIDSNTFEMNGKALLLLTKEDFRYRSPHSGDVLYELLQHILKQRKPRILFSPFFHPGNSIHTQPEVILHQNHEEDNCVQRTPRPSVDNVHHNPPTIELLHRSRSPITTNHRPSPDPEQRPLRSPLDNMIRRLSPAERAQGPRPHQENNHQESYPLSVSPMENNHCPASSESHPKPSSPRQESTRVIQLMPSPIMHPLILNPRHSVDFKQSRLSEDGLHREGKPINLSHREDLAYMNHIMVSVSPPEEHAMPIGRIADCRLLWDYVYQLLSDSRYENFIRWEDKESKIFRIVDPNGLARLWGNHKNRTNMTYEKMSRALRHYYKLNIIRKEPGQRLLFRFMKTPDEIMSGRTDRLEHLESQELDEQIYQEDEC
Outline: as §1

| Sequence | binding signal (ERF) | binding signal (ETV3L) | binding signal (ETS2) | binding signal (SPDEF) | binding signal (ETV7) | binding signal (ELF5) | binding signal (ETV3) | binding signal (ETV6) |
| --- | --- | --- | --- | --- | --- | --- | --- | --- |
| AAAGCA | 1.1 fold enrichment (6-mer frequency, TF over GST control) | 1.1 fold enrichment (6-mer frequency, TF over GST control) | 1.05 fold enrichment (6-mer frequency, TF over GST control) | 1.06 fold enrichment (6-mer frequency, TF over GST control) | 1.15 fold enrichment (6-mer frequency, TF over GST control) | 1.07 fold enrichment (6-mer frequency, TF over GST control) | 1.07 fold enrichment (6-mer frequency, TF over GST control) | 1.05 fold enrichment (6-mer frequency, TF over GST control) |
| CTTCCC | 1.94 fold enrichment (6-mer frequency, TF over GST control) | 2.18 fold enrichment (6-mer frequency, TF over GST control) | 2.32 fold enrichment (6-mer frequency, TF over GST control) | 2.14 fold enrichment (6-mer frequency, TF over GST control) | 1.95 fold enrichment (6-mer frequency, TF over GST control) | 3.61 fold enrichment (6-mer frequency, TF over GST control) | 2.3 fold enrichment (6-mer frequency, TF over GST control) | 2.54 fold enrichment (6-mer frequency, TF over GST control) |
| CTAGCA | 1.21 fold enrichment (6-mer frequency, TF over GST control) | 1.28 fold enrichment (6-mer frequency, TF over GST control) | 1.18 fold enrichment (6-mer frequency, TF over GST control) | 1.16 fold enrichment (6-mer frequency, TF over GST control) | 1.33 fold enrichment (6-mer frequency, TF over GST control) | 1.12 fold enrichment (6-mer frequency, TF over GST control) | 1.18 fold enrichment (6-mer frequency, TF over GST control) | 1.18 fold enrichment (6-mer frequency, TF over GST control) |
| TACACC | 1.21 fold enrichment (6-mer frequency, TF over GST control) | 1.17 fold enrichment (6-mer frequency, TF over GST control) | 1.1 fold enrichment (6-mer frequency, TF over GST control) | 1.24 fold enrichment (6-mer frequency, TF over GST control) | 1.13 fold enrichment (6-mer frequency, TF over GST control) | 1.18 fold enrichment (6-mer frequency, TF over GST control) | 1.18 fold enrichment (6-mer frequency, TF over GST control) | 1.15 fold enrichment (6-mer frequency, TF over GST control) |
| TACTCA | 1.14 fold enrichment (6-mer frequency, TF over GST control) | 1.23 fold enrichment (6-mer frequency, TF over GST control) | 1.19 fold enrichment (6-mer frequency, TF over GST control) | 1.18 fold enrichment (6-mer frequency, TF over GST control) | 1.06 fold enrichment (6-mer frequency, TF over GST control) | 1.18 fold enrichment (6-mer frequency, TF over GST control) | 1.14 fold enrichment (6-mer frequency, TF over GST control) | 1.22 fold enrichment (6-mer frequency, TF over GST control) |
| TATCCT | 1.67 fold enrichment (6-mer frequency, TF over GST control) | 1.82 fold enrichment (6-mer frequency, TF over GST control) | 1.81 fold enrichment (6-mer frequency, TF over GST control) | 2.67 fold enrichment (6-mer frequency, TF over GST control) | 1.67 fold enrichment (6-mer frequency, TF over GST control) | 2.65 fold enrichment (6-mer frequency, TF over GST control) | 1.8 fold enrichment (6-mer frequency, TF over GST control) | 1.82 fold enrichment (6-mer frequency, TF over GST control) |
| TTCCCG | 1.75 fold enrichment (6-mer frequency, TF over GST control) | 1.9 fold enrichment (6-mer frequency, TF over GST control) | 1.97 fold enrichment (6-mer frequency, TF over GST control) | 2.05 fold enrichment (6-mer frequency, TF over GST control) | 1.88 fold enrichment (6-mer frequency, TF over GST control) | 2.91 fold enrichment (6-mer frequency, TF over GST control) | 1.92 fold enrichment (6-mer frequency, TF over GST control) | 2.15 fold enrichment (6-mer frequency, TF over GST control) |
| ATTTAG | 1.22 fold enrichment (6-mer frequency, TF over GST control) | 1.15 fold enrichment (6-mer frequency, TF over GST control) | 1.07 fold enrichment (6-mer frequency, TF over GST control) | 1.13 fold enrichment (6-mer frequency, TF over GST control) | 1.07 fold enrichment (6-mer frequency, TF over GST control) | 1.04 fold enrichment (6-mer frequency, TF over GST control) | 1.12 fold enrichment (6-mer frequency, TF over GST control) | 1.21 fold enrichment (6-mer frequency, TF over GST control) |
| ATTCAT | 1.14 fold enrichment (6-mer frequency, TF over GST control) | 1.27 fold enrichment (6-mer frequency, TF over GST control) | 1.13 fold enrichment (6-mer frequency, TF over GST control) | 1.07 fold enrichment (6-mer frequency, TF over GST control) | 1.18 fold enrichment (6-mer frequency, TF over GST control) | 1.1 fold enrichment (6-mer frequency, TF over GST control) | 1.19 fold enrichment (6-mer frequency, TF over GST control) | 1.11 fold enrichment (6-mer frequency, TF over GST control) |
| AATTAG | 1.15 fold enrichment (6-mer frequency, TF over GST control) | 1.12 fold enrichment (6-mer frequency, TF over GST control) | 1.09 fold enrichment (6-mer frequency, TF over GST control) | 1.06 fold enrichment (6-mer frequency, TF over GST control) | 1.25 fold enrichment (6-mer frequency, TF over GST control) | 1.1 fold enrichment (6-mer frequency, TF over GST control) | 1.19 fold enrichment (6-mer frequency, TF over GST control) | 1.13 fold enrichment (6-mer frequency, TF over GST control) |
| CATTCT | 1.43 fold enrichment (6-mer frequency, TF over GST control) | 1.31 fold enrichment (6-mer frequency, TF over GST control) | 1.23 fold enrichment (6-mer frequency, TF over GST control) | 1.24 fold enrichment (6-mer frequency, TF over GST control) | 1.35 fold enrichment (6-mer frequency, TF over GST control) | 1.27 fold enrichment (6-mer frequency, TF over GST control) | 1.21 fold enrichment (6-mer frequency, TF over GST control) | 1.34 fold enrichment (6-mer frequency, TF over GST control) |
| GCTCCC | 1.29 fold enrichment (6-mer frequency, TF over GST control) | 1.27 fold enrichment (6-mer frequency, TF over GST control) | 1.35 fold enrichment (6-mer frequency, TF over GST control) | 1.47 fold enrichment (6-mer frequency, TF over GST control) | 1.31 fold enrichment (6-mer frequency, TF over GST control) | 1.33 fold enrichment (6-mer frequency, TF over GST control) | 1.21 fold enrichment (6-mer frequency, TF over GST control) | 1.25 fold enrichment (6-mer frequency, TF over GST control) |
